In PubChem BioAssay:
Active and inactive are the calls of the source.

How the values were obtained:
[1] = E. coli DRC41 culture turbidity changes, primary screen, E. coli filamentation inducer project, strain DRC41, OD650, 48 h (AID 1152);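 also: E. coli MC1000 strain DRC41 lacking acrAB efflux pump and sulA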; details: E. coli DRC41 (acrAB sulA), higher = more signal, called active from +8 up or from −8 down
[2] = small-molecule binders of probe aLefty1, primary screen, biochemical, small-molecule microarray, 635/667 nm fluorescence (AID 1153); details: higher = more signal;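 also: score merges spot fluorescence with signal-to-noise ratio from the scanned slide images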
[3] = PSAC antagonists in infected red cells, primary screen, cell-based, P. falciparum Indochina, OD700, 1 h (AID 1154); details: P. falciparum Indochina infected RBC osmotic lysis, higher = more signal, called active from +8 up or from −8 down
[4] = PSAC antagonists in infected red cells, primary screen, cell-based, P. falciparum Indochina, OD700, 2 h (AID 1155);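 also: lysis reports solute entry through the parasite surface anion channel PSAC; channel blockers reduce lysis of infected cells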; details: P. falciparum Indochina infected erythrocytes, osmotic lysis OD700; higher = more signal, called active from +8 up or from −8 down
[5] = osmotic lysis modulators in infected erythrocytes, primary screen, PSAC antagonist project, cell-based, P. falciparum Indochina, OD700, 3 h (AID 1156); details: higher = more signal, called active from +8 up or from −8 down
[6] = PSAC antagonists in infected red cells, primary screen, cell-based, P. falciparum Indochina, OD700, 18 h (AID 1157); details: P. falciparum Indochina infected erythrocytes, osmotic lysis OD700, 18 h; higher = more signal, called active from +8 up or from −8 down
[7] = modulators of S6 phosphorylation in cells, primary screen, cell-based, A549, cytoblot, luminescence, serum-stimulated (AID 1158); details: A549 phospho-S6 cytoblot, 5 h, higher = more signal;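 also: serum-stimulated A549 lung adenocarcinoma cells; signal is phosphorylated S6 detected by cytoblot immunostaining with HRP secondary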
[8] = biological target: NADPH oxidase 2 (Homo sapiens) (UniProt P04839); experiment: NOX2-dependent H2O2 signal modulators, primary screen, NOX inhibitor project, cell-based, HEK293-NOX2, PMA-stimulated, Amplex Red fluorescence (AID 1159); details: 45 min, higher = more signal, called active from +8 up or from −8 down; also: test concentration not given here
Sequence of NADPH oxidase 2 (Homo sapiens) (P04839 whole entry, looked up): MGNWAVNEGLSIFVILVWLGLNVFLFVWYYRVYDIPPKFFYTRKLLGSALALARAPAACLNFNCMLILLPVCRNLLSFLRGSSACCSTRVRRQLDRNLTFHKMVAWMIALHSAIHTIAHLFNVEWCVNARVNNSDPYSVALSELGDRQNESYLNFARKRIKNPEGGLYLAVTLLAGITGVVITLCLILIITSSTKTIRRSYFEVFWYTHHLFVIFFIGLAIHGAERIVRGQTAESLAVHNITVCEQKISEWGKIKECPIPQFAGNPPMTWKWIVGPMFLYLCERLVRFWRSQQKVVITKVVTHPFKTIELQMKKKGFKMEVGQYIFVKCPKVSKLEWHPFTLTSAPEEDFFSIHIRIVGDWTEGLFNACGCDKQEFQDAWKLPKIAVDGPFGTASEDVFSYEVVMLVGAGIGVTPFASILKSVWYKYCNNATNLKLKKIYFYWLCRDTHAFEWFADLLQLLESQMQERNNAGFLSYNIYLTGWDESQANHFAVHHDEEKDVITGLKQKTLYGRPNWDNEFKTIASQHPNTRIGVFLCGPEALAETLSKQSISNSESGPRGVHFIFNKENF

[9] = biological target: NADPH oxidase 4 (Homo sapiens) (UniProt Q9NPH5); experiment: NOX4-dependent H2O2 signal modulators, primary screen, NOX inhibitor project, cell-based, HEK293-NOX4, tetracycline-induced, Amplex Red fluorescence (AID 1160); details: 45 min, higher = more signal, called active from +8 up or from −8 down
Sequence of NADPH oxidase 4 (Homo sapiens) (Q9NPH5 whole entry, looked up): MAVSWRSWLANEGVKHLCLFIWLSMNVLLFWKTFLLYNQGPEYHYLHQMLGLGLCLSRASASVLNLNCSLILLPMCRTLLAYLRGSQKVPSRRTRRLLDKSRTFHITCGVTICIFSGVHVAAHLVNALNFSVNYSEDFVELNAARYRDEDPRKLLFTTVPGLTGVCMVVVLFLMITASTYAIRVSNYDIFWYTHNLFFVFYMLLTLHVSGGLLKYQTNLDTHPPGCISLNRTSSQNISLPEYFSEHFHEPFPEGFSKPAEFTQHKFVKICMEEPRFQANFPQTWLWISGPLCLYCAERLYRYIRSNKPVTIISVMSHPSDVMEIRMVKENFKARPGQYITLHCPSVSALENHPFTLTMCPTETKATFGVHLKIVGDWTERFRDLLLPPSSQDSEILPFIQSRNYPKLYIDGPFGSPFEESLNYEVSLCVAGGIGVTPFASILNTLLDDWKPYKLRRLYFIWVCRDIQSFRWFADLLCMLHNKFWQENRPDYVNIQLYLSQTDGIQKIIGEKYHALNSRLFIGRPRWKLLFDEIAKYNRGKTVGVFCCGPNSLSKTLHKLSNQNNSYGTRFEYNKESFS

[10] = biological target: NADPH oxidase 5 (Homo sapiens) (UniProt Q96PH1); experiment: NOX5-dependent H2O2 signal modulators, primary screen, NOX inhibitor project, cell-based, HEK293-NOX5, Amplex Red fluorescence (AID 1161); details: HEK293-NOX5, ionomycin, 45 min, higher = more signal
Sequence of NADPH oxidase 5 (Homo sapiens) (Q96PH1 whole entry, looked up): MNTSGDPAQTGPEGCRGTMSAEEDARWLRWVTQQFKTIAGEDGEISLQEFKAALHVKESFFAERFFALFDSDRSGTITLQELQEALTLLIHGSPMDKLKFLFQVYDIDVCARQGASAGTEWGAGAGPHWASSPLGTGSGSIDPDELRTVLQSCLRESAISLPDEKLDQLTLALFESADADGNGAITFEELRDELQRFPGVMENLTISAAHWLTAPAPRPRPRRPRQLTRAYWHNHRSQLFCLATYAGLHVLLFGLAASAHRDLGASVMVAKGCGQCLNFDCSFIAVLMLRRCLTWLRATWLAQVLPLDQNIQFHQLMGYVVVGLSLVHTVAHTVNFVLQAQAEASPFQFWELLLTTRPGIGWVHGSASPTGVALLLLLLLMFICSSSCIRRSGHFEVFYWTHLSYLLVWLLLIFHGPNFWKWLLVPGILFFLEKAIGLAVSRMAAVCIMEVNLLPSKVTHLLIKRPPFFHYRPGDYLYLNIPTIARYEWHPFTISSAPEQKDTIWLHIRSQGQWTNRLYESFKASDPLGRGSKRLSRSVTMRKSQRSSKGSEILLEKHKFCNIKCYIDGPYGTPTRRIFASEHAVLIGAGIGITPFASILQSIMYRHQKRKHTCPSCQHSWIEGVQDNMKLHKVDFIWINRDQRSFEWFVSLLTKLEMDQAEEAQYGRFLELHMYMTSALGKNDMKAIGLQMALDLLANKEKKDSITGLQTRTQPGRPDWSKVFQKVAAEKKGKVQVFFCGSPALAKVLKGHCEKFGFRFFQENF

Structure (SMILES)	z-score [1]	composite z-score [2]	z-score [3]	z-score [4]	z-score [5]	z-score [6]	z-score [7]	z-score [8]	z-score [9]	z-score [10]
NC(=O)NCC#Cc1ccc2c(c1)[C@]1(C(=O)N2)[C@H](C(=O)NC[C@H](O)c2ccccc2)[C@H]2C(=O)O[C@H](c3ccccc3)[C@H](c3ccccc3)N2[C@@H]1c1ccccc1OCCO	2.23 (inactive)	0.157	1.15 (inactive)	-0.658 (inactive)	0.0336 (inactive)	-2.16 (inactive)	1.5	0.121 (inactive)	-1.95 (inactive)	-1.81
C=CC[C@]1(C(=O)O)N=C(c2ccc(OCCCO)cc2)O[C@H]1c1ccccc1CN=[N+]=[N-]	0.0533 (inactive)	0.0425	13.7 (active)	1.93 (inactive)	-0.055 (inactive)	0.665 (inactive)	-0.0651	0.324 (inactive)	1.03 (inactive)	1.58
C=CCC(OC(C)=O)[C@@H]1[C@@H](N(Cc2cc3ccccc3o2)C(=O)c2cccc3ccccc23)c2cc(OCCCO)ccc2N1C(=O)Cc1ccc(OC)cc1 (stereo not given in full)	-0.901 (inactive)	-0.195	1.7 (inactive)	0.923 (inactive)	1.66 (inactive)	0.629 (inactive)	0.907	-1.79 (inactive)	-0.428 (inactive)	-1.57
COc1ccc([Si](C)(C)[C@H]2[C@H](CC(=O)N(CCO)Cc3ccccc3)O[C@@]3(C(=O)N(Cc4cccc(N5C(=O)c6cccc7cccc5c67)c4)c4ccccc43)[C@@H]2C)cc1	1.33 (inactive)	-0.0507	13.2 (active)	0.787 (inactive)	-0.924 (inactive)	-0.34 (inactive)	2.67	0.38 (inactive)	0.39 (inactive)	1.83
CN(C)CCCC[C@@H]1NC(=O)[C@@H]2C[C@H](C(=O)NCCCCCCN)[C@H](c3ccc(O)cc3)N2C1=O	-0.337 (inactive)	1.37	1.98 (inactive)	0.288 (inactive)	1.28 (inactive)	0.229 (inactive)	-0.648	1.46 (inactive)	-0.964 (inactive)	1.01
COCCOC(=O)N1C(=O)[C@@]2(c3cc(C#Cc4ccc(OC)cc4)ccc31)[C@H](c1ccc(OCCO)cc1)N1[C@H](c3ccccc3)[C@H](c3ccccc3)OC(=O)[C@H]1[C@@H]2C(=O)N1CCc2cc(OC)c(OC)cc2C1	2.55 (inactive)	0.212	4.14 (inactive)	1.8 (inactive)	-0.867 (inactive)	0.608 (inactive)	1.02	0.576 (inactive)	0.459 (inactive)	1.27
CC(C)N1C(=O)c2ccccc2[C@](C)(C(=O)NC2CC2)[C@@H]1c1ccc(CO)cc1	0.897 (inactive)	0.0451	0.838 (inactive)	0.122 (inactive)	-0.173 (inactive)	0.475 (inactive)	-0.0085	-0.987 (inactive)	-0.354 (inactive)	-0.547
C[n+]1ccc2ccc(O)cc2c1	0.0539 (inactive)	-0.109	0.907 (inactive)	0.557 (inactive)	1.95 (inactive)	0.374 (inactive)	0.387	-0.469 (inactive)	-0.566 (inactive)	0.0145
O=C(NCc1ccccc1)[C@@H]1c2ccccc2C(=O)N(Cc2cc(F)cc(C(F)(F)F)c2)[C@H]1c1ccc(CO)cc1	0.363 (inactive)	0.0455	5.82 (inactive)	1.23 (inactive)	1.03 (inactive)	0.156 (inactive)	-0.26	-2.01 (inactive)	0.598 (inactive)	-1.58
C=CC[C@]1(C(=O)NCCN2CCOCC2)N=C(c2ccc(OCCCO)cc2)O[C@H]1c1ccccc1N=[N+]=[N-]	1.39 (inactive)	0.14	30.7 (active)	28.6 (active)	2.5 (inactive)	5.98 (inactive)	-0.106	-0.798 (inactive)	1.5 (inactive)	0.108
O=C1NC(=O)C2C1C=CC(C(O)c1cccs1)N2Nc1ccccn1 (stereo not given)	0.218 (inactive)	-0.0035	0.624 (inactive)	0.253 (inactive)	-0.285 (inactive)	0.853 (inactive)	-0.726	0.659 (inactive)	-1.32 (inactive)	-0.795
